Each structure is given as a SMILES string. About 79,000 compounds went through this panel and 15% of them were active in at least one assay; those are over-represented in the sample as a whole. Unmarked numbers belong to inactive results. Activity calls are given as the source filed them. No stated cut-off is given here; in the data, active means growth inhibition above about 70%; inactive means the rest.

The results in this text go back to PubChem BioAssay (NCI).

The first experiment is described as follows: NCI Yeast Anticancer Drug Screen. Data for the bub3 strain (AID 167). To be noted: S. cerevisiae bub3 mutant strain, at 50.0 µM, active compounds read high. In short, it runs like this:
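In this screen, a yeast mutant lacking normal mitotic checkpoint function is challenged with compound. Relative growth versus vehicle gives the inhibition value.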
For the compound `N#Cc1c2c(c(-c3cccs3)n(C3OC(CO)C(O)C(O)C3O)c1=S)CCc1ccccc1-2` (stereo not given), the growth inhibition was 0.8%.

As for `CCOC(=O)CCc1c(C)c2c(O)cc(O)cc2oc1=O`, the growth inhibition is -42.9%.

For the compound `CCOC(=O)C(CCC#N)(CCC#N)C(C)=O`, the growth inhibition is 0.15%.

As to `O=c1nc2sc3ccccc3c(=O)n2[nH]1`, the growth inhibition is -12.2%.

As for `CC(C)OCCCN(Cn1c(=S)sc2ccccc21)Cn1c(=S)sc2ccccc21`, the growth inhibition was 39.2%.

Turning to `COC(=O)CCC(CCC(=O)O)([N+](=O)[O-])[N+](=O)[O-]`, the growth inhibition was -12.1%.

`CCN1CCCN(CC)C1=O`: the growth inhibition is -0.45%.

`COc1ccc(NC2=CC(=O)C(=O)c3ccccc32)nn1`: the growth inhibition is -1.65%.

Regarding `COc1cccc(C(=O)NNC(=O)c2ccc3ccccc3c2)c1`, the growth inhibition is 3.9%.

With `Cc1cccc(Cl)c1NC(=O)c1cccc([N+](=O)[O-])c1`, the growth inhibition is 32.4%.

As for `COC(=O)C1=C(C(=O)OC)C(=Nc2ccccc2)c2ccccc2C1=O`, the growth inhibition is 51.4%.

As for `Cc1nc2ccccc2nc1N1CCCC1`, the growth inhibition is -47.8%.

For `COc1ccc(N=C2C(=Nc3ccc(OC)cc3)N(c3ccc(OC)cc3)C(=S)N2C)cc1`, the growth inhibition was -7.65%.

As for `CCSc1ccc(C)cc1`, the growth inhibition was -8.1%.

With `COc1ccc(/C(Br)=C2\OC(=O)c3ccccc32)cc1`, the growth inhibition was 18.4%.

As to `NC(N)=NC1NCC(=O)S1` (stereo not given), the growth inhibition is 7.15%.

With `COc1ccc(N)c(C(O)CCNC(C)=O)c1` (stereo not given), the growth inhibition was -43.5%.

Consider `CCCCNc1nc(SC)nc2nc[nH]c12`, for which the growth inhibition is -26.4%.

For the compound `Nc1ncnc(N)c1NC(=O)c1ccc(CCc2ccccc2)c(Cl)c1`, the growth inhibition is 4.1%.

Take `CCCCCCCN1C=CCC(S(=O)(=O)N2CCOCC2)=C1`: the growth inhibition was -16.8%.

As for `CSc1c(S(C)=O)[nH]c2cc(Br)cc(Br)c12` (stereo not given), the growth inhibition is 89.4% (active).

Take `C/C=C/C=N/SC(c1ccccc1)(c1ccccc1)c1ccccc1`: the growth inhibition was -26.1%.

Consider `COc1cc(/C=C/C(=O)c2sc(NNC(C)=O)nc2C)ccc1O`, for which the growth inhibition was 18.8%.

For `CC[n+]1ccc(/C=C\c2c(Cl)cccc2Cl)cc1`, the growth inhibition was 7.8%.

For the compound `C=CCOC(=O)C1CC=CCC1C(=O)OCC=C` (stereo not given), the growth inhibition is -3.95%.

Turning to `N#C/C(=C/O)c1ccccc1`, the growth inhibition is 5.6%.

On to `COC(=O)CCSCC(N)C(=O)O` (stereo not given), for which the growth inhibition was -0.95%.

On to `CCOCCOc1nc(C)cc(C)c1C#N`, for which the growth inhibition was -29.5%.

As to `CC(OS(C)(=O)=O)C(C)OS(C)(=O)=O` (stereo not given), the growth inhibition is 0.95%.

For `COc1ccccc1NS(=O)(=O)c1ccc2ncn(NS(=O)(=O)c3ccc(Cl)cc3)c(=O)c2c1`, the growth inhibition was 26%.

Regarding `ClC1CC2CC1C1CCCC21` (stereo not given), the growth inhibition was 4.8%.

As for `CN1CCN(C(=O)/C(=C/c2ccccc2)NC(=O)c2ccccc2)CC1`, the growth inhibition was 0.1%.

Regarding `CCCCCCC(CC)C(N)=O` (stereo not given), the growth inhibition was -8.15%.

In the case of `O=C1CN(c2ccc(Cl)cc2)C(=O)CN1CCN1CC(=O)N(c2ccc(Cl)cc2)CC1=O`, the growth inhibition is -39.6%.

As to `COC(=O)C1=C(C(=O)OC)C(C)(C)N=N1`, the growth inhibition was 16.1%.

As for `O=S1(=O)CCCC1C(O)c1ccccc1` (stereo not given), the growth inhibition is 1.55%.

As for `COc1cc(CNC(=O)CCCCCCCCCCSSCCCCCCCCCCC(=O)NCc2ccc(O)c(OC)c2)ccc1O`, the growth inhibition was -13.3%.

Regarding `Cc1ccccc1C(=O)c1ccccc1Cc1cccc2ccccc12`, the growth inhibition was 8.95%.

With `CCCCCCCCCC(=O)OCC1OC(n2cc(F)c(=O)[nH]c2=O)C(NC(=O)OCc2ccccc2)C(OC(=O)CCCCCCCCC)C1O` (stereo not given), the growth inhibition is -0.35%.

On to `CN(C)CCCN=c1c2ccccc2n(C)c2[nH]c(=O)n(C)c(=O)c12`, for which the growth inhibition is 0.05%.

The next experiment is described as follows: NCI Yeast Anticancer Drug Screen. Data for the mlh1 rad18 strain (AID 175). Conditions: S. cerevisiae mlh1 rad18 strain growth inhibition; at 50.0 µM; active compounds read high. A digest of the protocol: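 Inhibition values reflect reduced growth of mutant yeast versus vehicle-treated controls following compound exposure; the mutations affect DNA damage repair.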
As for `N#Cc1c2c(c(-c3cccs3)n(C3OC(CO)C(O)C(O)C3O)c1=S)CCc1ccccc1-2` (stereo not given), the growth inhibition was 1.6%.

Take `CCOC(=O)CCc1c(C)c2c(O)cc(O)cc2oc1=O`: the growth inhibition was 20.7%.

For the compound `CCOC(=O)C(CCC#N)(CCC#N)C(C)=O`, the growth inhibition is 15.1%.

As to `O=c1nc2sc3ccccc3c(=O)n2[nH]1`, the growth inhibition was -28.8%.

Regarding `CC(C)OCCCN(Cn1c(=S)sc2ccccc21)Cn1c(=S)sc2ccccc21`, the growth inhibition was 55.6%.

For `COC(=O)CCC(CCC(=O)O)([N+](=O)[O-])[N+](=O)[O-]`, the growth inhibition was -11.8%.

Turning to `CCN1CCCN(CC)C1=O`, the growth inhibition is 0.1%.

Consider `COc1ccc(NC2=CC(=O)C(=O)c3ccccc32)nn1`, for which the growth inhibition was -16%.

In the case of `COc1cccc(C(=O)NNC(=O)c2ccc3ccccc3c2)c1`, the growth inhibition is 7.95%.

On to `Cc1cccc(Cl)c1NC(=O)c1cccc([N+](=O)[O-])c1`, for which the growth inhibition is 46.4%.

For `COC(=O)C1=C(C(=O)OC)C(=Nc2ccccc2)c2ccccc2C1=O`, the growth inhibition is 90.6% (active).

For the compound `Cc1nc2ccccc2nc1N1CCCC1`, the growth inhibition was 0.55%.

With `COc1ccc(N=C2C(=Nc3ccc(OC)cc3)N(c3ccc(OC)cc3)C(=S)N2C)cc1`, the growth inhibition is 13.5%.

Turning to `CCSc1ccc(C)cc1`, the growth inhibition is 12.6%.

`COc1ccc(/C(Br)=C2\OC(=O)c3ccccc32)cc1`: the growth inhibition is -6.9%.

In the case of `NC(N)=NC1NCC(=O)S1` (stereo not given), the growth inhibition is 21.9%.

As for `COc1ccc(N)c(C(O)CCNC(C)=O)c1` (stereo not given), the growth inhibition is -38.8%.

As for `CCCCNc1nc(SC)nc2nc[nH]c12`, the growth inhibition was -3.9%.

`Nc1ncnc(N)c1NC(=O)c1ccc(CCc2ccccc2)c(Cl)c1`: the growth inhibition was -4.35%.

On to `CCCCCCCN1C=CCC(S(=O)(=O)N2CCOCC2)=C1`, for which the growth inhibition was -2%.

Take `CSc1c(S(C)=O)[nH]c2cc(Br)cc(Br)c12` (stereo not given): the growth inhibition was 85.2% (active).

On to `C/C=C/C=N/SC(c1ccccc1)(c1ccccc1)c1ccccc1`, for which the growth inhibition is 13.6%.

In the case of `COc1cc(/C=C/C(=O)c2sc(NNC(C)=O)nc2C)ccc1O`, the growth inhibition is 27.1%.

With `CC[n+]1ccc(/C=C\c2c(Cl)cccc2Cl)cc1`, the growth inhibition is 12.1%.

As to `C=CCOC(=O)C1CC=CCC1C(=O)OCC=C` (stereo not given), the growth inhibition is -9.8%.

As for `N#C/C(=C/O)c1ccccc1`, the growth inhibition was -13.7%.

Consider `COC(=O)CCSCC(N)C(=O)O` (stereo not given), for which the growth inhibition was -18.4%.

Regarding `CCOCCOc1nc(C)cc(C)c1C#N`, the growth inhibition is -20.9%.

For `CC(OS(C)(=O)=O)C(C)OS(C)(=O)=O` (stereo not given), the growth inhibition was -19.6%.

In the case of `COc1ccccc1NS(=O)(=O)c1ccc2ncn(NS(=O)(=O)c3ccc(Cl)cc3)c(=O)c2c1`, the growth inhibition was 18.1%.

On to `ClC1CC2CC1C1CCCC21` (stereo not given), for which the growth inhibition is -7.4%.

Regarding `CN1CCN(C(=O)/C(=C/c2ccccc2)NC(=O)c2ccccc2)CC1`, the growth inhibition is 8.1%.

Turning to `CCCCCCC(CC)C(N)=O` (stereo not given), the growth inhibition was -7.6%.

For `O=C1CN(c2ccc(Cl)cc2)C(=O)CN1CCN1CC(=O)N(c2ccc(Cl)cc2)CC1=O`, the growth inhibition is -23.6%.

As for `COC(=O)C1=C(C(=O)OC)C(C)(C)N=N1`, the growth inhibition is 3.45%.

In the case of `O=S1(=O)CCCC1C(O)c1ccccc1` (stereo not given), the growth inhibition is -15.1%.

`COc1cc(CNC(=O)CCCCCCCCCCSSCCCCCCCCCCC(=O)NCc2ccc(O)c(OC)c2)ccc1O`: the growth inhibition is -24.8%.

With `Cc1ccccc1C(=O)c1ccccc1Cc1cccc2ccccc12`, the growth inhibition is -22.9%.

With `CCCCCCCCCC(=O)OCC1OC(n2cc(F)c(=O)[nH]c2=O)C(NC(=O)OCc2ccccc2)C(OC(=O)CCCCCCCCC)C1O` (stereo not given), the growth inhibition is -21%.

As for `CN(C)CCCN=c1c2ccccc2n(C)c2[nH]c(=O)n(C)c(=O)c12`, the growth inhibition is -6.85%.
